This is an account of results in PubChem BioAssay.

Records with an inconclusive call do not appear. Active and inactive are the calls of the source.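 Rule for the calls, unless noted: active = RAM network inhibition above 8.4% in each of two replicates, 3 SD over the compound average; inconclusive = above 8.4% inhibition in only one replicate; inactive = 8.4% inhibition or less in each replicate.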

Test [1] in a line: reducers of endogenous Her2 protein level, primary screen, SKBR3 breast tumor cells, AlphaScreen, ATP viability (AID 461;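 active = Her2 level under about 52% in both replicate screens, with viability over 70% of control, limit read from the data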;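 for Her2 level: lower value means less Her2 protein in the cells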;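 for viability: percent of carrier control wells set as 100% viability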). Particulars: 18-24 h, measured here: SKBR3 viability, ATP luminescence, at 10 µM.
Test [2] addresses Receptor tyrosine-protein kinase erbB-2 (Homo sapiens) (UniProt P04626). The description is as above. As to conditions: 18-24 h, at 10 µM, stronger effect = lower value.
The nature of test [3]: SK-BR-3 cell growth inhibitors, pilot screen, 24 h, human (AID 572;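 active = viability at or below 10% of carrier control in both of two separate runs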;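 note: compound exposure lasted between 18 and 24 h rather than exactly 24 h; 100% = carrier-treated control wells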). As to conditions: SK-BR-3 viability, CellTiter-Glo luminescence, at 10 µM, stronger effect = lower value.
A short description of test [4]: HUVEC growth inhibition – cell-based, human, primary screen (AID 575;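 active = viability at or below 30% in both replicate assays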;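 note: 100% = median of untreated cell wells with 0.1% DMSO on each plate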). As to conditions: HUVEC proliferation, CellTiter-Glo luminescence, 72 h; at 10 µM; stronger effect = lower value.
Test [5] is described as follows: growth inhibitors of H69AR lung tumor, primary screen, human, duplicate replicates (AID 580;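 active = viability at or under a set limit in both replicates, limit being median viability minus 3 SD, cut at about 48% in these data, passing the limit was not always enough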;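 note: 100% = mean luminescence of untreated wells and 0% = no signal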). As to conditions: H69AR lung tumor cells viability, ATP luminescence, 72 h; at 10 µM; stronger effect = lower value.
Test [6] in a line: reversal of MRP1-mediated doxorubicin resistance, pilot screen, H69AR cells, doxorubicin co-treatment (AID 601;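 active = viability loss from added drug above about 55%, and viability with drug at most 40%, in both replicates, limit read from the data, passing the limit was not always enough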). As to conditions: CellTiter-Glo, 72 h, at 10 µM; for differential viability (reversal): stronger effect = higher value.
The nature of test [7]: 384-well plate pilot, post-Golgi transport modulator project, inhibition of yeast transport mutant growth (AID 636; in the data active = inhibition above about 31%). As to conditions: absorbance 615 nm, about 18 h, stronger effect = higher value.
Test [8] in a line: growth suppression of yeast trafficking mutant, preliminary HTS, modulators of trafficking downstream of Golgi apparatus project, 1536-format plate, OD 615 nm (AID 637; in the data active = inhibition above about 30%). As to conditions: yeast transport mutant growth, absorbance 615 nm, 18 h; stronger effect = higher value.
Test [9] can be described thus: OD615 S. cerevisiae growth inhibition, permissive medium, pilot counter-assay, permissive growth control for S. cerevisiae lifespan shortening project (AID 705;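 active = growth inhibition above 25% in both replicates, a cutoff set 3 SD above the mean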). Particulars: OD615, 24 h, at 10 µM, stronger effect = higher value.
Test [10] is described as follows: Restrictive medium S. cerevisiae growth inhibition, OD615, pilot screen of yeast lifespan reduction project, restrictive growth control (AID 706;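 active = growth inhibition above a set limit, 3 SD over mean compound inhibition, in both replicates, cut at about 43% in these data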;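 note: modified DeaD lifespan yeast strain shifted to restrictive glucose medium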). As to conditions: OD615, 48 h, at 10 µM, stronger effect = higher value.
The nature of test [11]: viability gain of MRP-1-high H69AR cells under doxorubicin, pilot screen, MRP-1 activator project, CellTiter-Glo, duplicate (AID 807;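 active = viability increase at or above a cutoff of the median across tested compounds plus 3 SD, cut at about 8.5% in these data, passing the limit was not always enough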;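 note: compound pretreatment 18-22 h then 72 h combined with doxorubicin; 0% = doxorubicin alone and 100% = vehicle without doxorubicin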). Particulars: H69AR viability with doxorubicin, CellTiter-Glo luminescence; at 10 µM; stronger effect = higher value.
Test [12] in a line: growth suppression of beta-catenin knockout HCT116, pilot screen, human colon tumor cells (AID 823;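 active = cell viability at or below a set limit in both duplicate runs, the limit being the all-compound median minus 4 SD, cut at about 23% in these data, passing the limit was not always enough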;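 note: 0% = wells killed by 20 µM Hyamine and 100% = untreated DMSO cell wells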). Particulars: CellTiter-Glo, 60 h, at 10 µM, stronger effect = lower value.
Test [13] is described as follows: growth suppression of PTEN-deleted HCT116, pilot screen, cell-based, HCT116 clonal line, CellTiter-Glo (AID 824;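 active = viability at or below 27.92% in each of two runs, the all-compound median minus 4 SD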;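 note: 0% = 20 µM Hyamine control and 100% = vehicle cell control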). As to conditions: 60 h, at 10 µM, stronger effect = lower value.
Test [14] is described as follows: inhibitors of the yeast RAM network, pilot screen, dse1pr::URA3 reporter, 5-FOA selection (AID 869;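 active = inhibition over a set limit, the all-compound mean plus 3 SD, in both replicate runs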;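 note: 0% = DMSO wells with no growth and 100% = 10 µM 1-NA-PP1 with full growth; RAM network block rescues cells from 5-FOA so hits raise OD615 growth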). Particulars: S. cerevisiae dse1pr::URA3 5-FOA growth, OD615, 2 d; at 10 µM; stronger effect = higher value; strain carries analog-sensitive mutant Cbk1 kinase.
Test [15] can be described thus: RAM signaling pathway blockade in yeast – S. cerevisiae, Pdr1DBD-CYC8 efflux-inhibited sensitized strain, primary screen (AID 1298).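 Note: 0% = DMSO untreated cells without growth and 100% = 10 µM 1-NA-PP1 full growth; higher means more yeast growth rescued from 5-FOA killing.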 Particulars: S. cerevisiae cbk1-as DSE1-URA3 strain, 5-FOA growth OD615, 2 d; at 50 µM; stronger effect = higher value.
Setting [16] is: H69AR cells + 2 uM doxorubicin, measured here: viability with 2 uM doxorubicin, stronger effect = lower value.
The mark [17] stands for this setting: H69AR cells, compound alone cytotoxicity.

Chain of Receptor tyrosine-protein kinase erbB-2 (Homo sapiens) (P04626 whole entry, looked up): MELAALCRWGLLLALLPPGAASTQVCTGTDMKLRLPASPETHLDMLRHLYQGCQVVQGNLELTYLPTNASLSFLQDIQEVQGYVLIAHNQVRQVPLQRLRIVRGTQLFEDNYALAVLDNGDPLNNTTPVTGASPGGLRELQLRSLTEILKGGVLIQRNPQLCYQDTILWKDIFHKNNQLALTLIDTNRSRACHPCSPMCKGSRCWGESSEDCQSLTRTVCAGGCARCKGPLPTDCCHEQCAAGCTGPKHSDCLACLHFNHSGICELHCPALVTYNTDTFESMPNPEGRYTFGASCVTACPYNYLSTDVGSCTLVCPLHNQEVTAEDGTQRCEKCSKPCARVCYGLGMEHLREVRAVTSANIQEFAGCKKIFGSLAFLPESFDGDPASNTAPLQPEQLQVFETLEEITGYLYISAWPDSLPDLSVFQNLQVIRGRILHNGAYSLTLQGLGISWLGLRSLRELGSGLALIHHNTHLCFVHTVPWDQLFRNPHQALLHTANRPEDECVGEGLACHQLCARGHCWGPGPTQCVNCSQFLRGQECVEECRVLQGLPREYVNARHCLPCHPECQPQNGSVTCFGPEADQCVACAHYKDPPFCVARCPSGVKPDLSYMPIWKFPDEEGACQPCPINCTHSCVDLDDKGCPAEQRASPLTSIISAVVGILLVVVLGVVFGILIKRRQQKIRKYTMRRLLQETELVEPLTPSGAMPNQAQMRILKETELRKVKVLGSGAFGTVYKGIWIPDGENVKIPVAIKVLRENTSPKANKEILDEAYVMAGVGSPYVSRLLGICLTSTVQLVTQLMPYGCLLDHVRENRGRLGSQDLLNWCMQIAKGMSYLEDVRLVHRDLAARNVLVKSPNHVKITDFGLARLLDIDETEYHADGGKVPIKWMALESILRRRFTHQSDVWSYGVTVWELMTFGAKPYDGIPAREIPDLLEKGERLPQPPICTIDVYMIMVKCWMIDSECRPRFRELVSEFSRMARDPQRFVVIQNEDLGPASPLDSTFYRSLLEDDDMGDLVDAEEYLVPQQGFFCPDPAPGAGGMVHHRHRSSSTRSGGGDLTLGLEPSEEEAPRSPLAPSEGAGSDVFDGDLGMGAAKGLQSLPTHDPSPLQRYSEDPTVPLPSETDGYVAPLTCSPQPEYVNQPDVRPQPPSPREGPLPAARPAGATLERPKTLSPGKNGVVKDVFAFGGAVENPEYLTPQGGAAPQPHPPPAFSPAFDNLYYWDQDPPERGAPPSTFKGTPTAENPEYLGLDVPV

Turning to `CCN(CC)c1ccc(NC(=O)c2nc3nc(C)cc(C(F)F)n3n2)cc1`, the viability in test [1] is 122%; in [3] it was 122% (inactive); in test [4], 81.6% (inactive); in test [5] it was 84.4% (inactive); in test [6] (setting [16]) it was 77.4%; in test [6] (setting [17]) it was 84.4%. Besides, the values for the viability in [12] and in [13] were 95.2% (inactive) and 88% (inactive), respectively. Also, in test [2], the Her2 level was 102% (inactive). Further, the differential viability (reversal) in test [6] (H69AR cells + 2 uM doxorubicin) was 6.97% (inactive). Also, the inhibition is -3.6% (inactive) in test [7], 6.72% (inactive) in [8] and 0.83% (inactive) in [14]. Besides, the growth inhibition in test [9] is -8.26% (inactive); in test [10], -10.5% (inactive). For the same molecule, in test [11], the viability increase was 0.23% (inactive). The RAM network inhibition in test [15] was 1.16% (inactive).
Regarding `C/C=C/Cn1c(SCCCc2ccccc2)nc2c1c(=O)[nH]c(=O)n2C`, the viability in test [1] was 89.5%; in test [3], 89.5% (inactive); in test [4], 61.2% (inactive); in test [5], 69.6% (inactive); in test [6] (setting [16]) it was 68.8%; in test [6] (setting [17]), 69.6%. The results for the viability in [12] and in test [13] were 66.8% (inactive) and 52.6% (inactive), respectively. In test [2], the Her2 level is 72% (inactive). Further, in test [6] (H69AR cells + 2 uM doxorubicin), the differential viability (reversal) was 0.835% (inactive). In addition, the results for the inhibition in [7], in test [8] and in test [14] were 1.07% (inactive), 3.61% (inactive) and 1.32% (inactive), respectively. Also, the results for the growth inhibition in test [9] and in test [10] were -15.3% (inactive) and 1.29% (inactive), respectively. The viability increase in test [11] is -3.52% (inactive). For the same molecule, the RAM network inhibition in test [15] was 9.17% (inactive).
Take `O=C(c1cnc2n(c1=O)CCS2)N(C1CCCCC1)C1CCCCC1`: the viability in [1] was 87%; in test [3], 87% (inactive); in test [4], 106% (inactive); in test [5] it was 102% (inactive); in [6] (setting [16]), 97.4%; in test [6] (setting [17]), 102%. The viability is 101% (inactive) in test [12] and 92.3% (inactive) in test [13]. Also, in test [2], the Her2 level is 84% (inactive). Besides, the differential viability (reversal) in test [6] (H69AR cells + 2 uM doxorubicin) is 5.03% (inactive). For the same molecule, the inhibition in [7] was -4.53% (inactive); in test [8], -1% (inactive); in test [14], 1.71% (inactive). In addition, the growth inhibition in test [9] was 2.67% (inactive); in test [10], -18.9% (inactive). Besides, the viability increase in test [11] is -2.34% (inactive). Besides, the RAM network inhibition in test [15] was 2.61% (inactive).
As to `CCOC(=O)N1CCN(c2cc(=O)n(-c3ccccc3Cl)c(=O)[nH]2)CC1`, the viability in test [1] is 98.5%; in test [3], 98.5% (inactive); in [4] it was 100% (inactive); in [5], 86.9% (inactive); in test [6] (setting [16]), 90.1%; in [6] (setting [17]), 86.9%. For the same molecule, the results for the viability in test [12] and in test [13] were 96.8% (inactive) and 105% (inactive), respectively. Besides, the Her2 level in [2] was 124% (inactive). The differential viability (reversal) in test [6] (H69AR cells + 2 uM doxorubicin) is -3.22% (inactive). The results for the inhibition in test [7], in test [8] and in test [14] were 0.27% (inactive), 12.5% (inactive) and 0.77% (inactive), respectively. Further, the growth inhibition was -9.94% (inactive) in test [9] and -0.995% (inactive) in test [10]. Besides, the viability increase in test [11] was 1.69% (inactive). Also, the RAM network inhibition in test [15] is 4.58% (inactive).
With `CCN1C(=C2C(=O)c3ccccc3C2=O)C=Cc2ccccc21`, the viability in [1] was 96.5%; in [3], 96.5% (inactive); in test [4] it was 92.6% (inactive); in [5] it was 93.4% (inactive); in test [6] (setting [16]) it was 93.9%; in test [6] (setting [17]) it was 93.4%. In addition, the viability was 105% (inactive) in [12] and 95.1% (inactive) in test [13]. In addition, the Her2 level in test [2] is 97% (inactive). Further, the differential viability (reversal) in test [6] (H69AR cells + 2 uM doxorubicin) was -0.49% (inactive). Further, the values for the inhibition in test [7], in test [8] and in test [14] were 0.64% (inactive), -8% (inactive) and 1.86% (inactive), respectively. Moreover, the growth inhibition in test [9] was -23.3% (inactive); in [10], -27.6% (inactive). The viability increase in test [11] is -1.18% (inactive). Besides, the RAM network inhibition in test [15] was -0.72% (inactive).
